Assay results reported in PubChem BioAssay (NCATS).
Results filed as inconclusive are left out. Some compounds were tested as several samples or in several runs, with calls that do not always agree. A number with no mark means an inactive call. Calls of active or inactive are those of the source. Calls come from the whole dose curve; as a rule, active = well fitted inhibition curve with a large enough effect; inconclusive = small, poorly fitted or top-dose-only effect; inactive = no such curve, though single readings can be large or run the other way.

Assay: Primary qHTS for small molecule stabilizers of the endoplasmic reticulum resident proteome: Secreted ER Calcium Modulated Protein (SERCaMP) assay (AID 1508630)
Conditions: SH-SY5Y GLuc-SERCaMP (Gaussia luciferase released on ER calcium loss) secretion, thapsigargin, luminescence; series mostly up to 38.4 µM; activity change, negative = inhibition: at the top concentration
Text: Assay Provider: Brandon K. Harvey Ph.D.
National Institute on Drug Abuse, National Institutes of Health, Baltimore, MD
Endoplasmic reticulum (ER) dysregulation is associated with human pathologies including neurodegenerative, cardiovascular, muscular, and diabetic conditions. Maintenance of ER calcium is critical for functions of the ER and its depletion can lead to loss of ER resident proteins, in a process termed exodosis. Therapeutic compounds capable of attenuating the redistribution of ER proteins under pathological conditions may slow or stop disease progression. To identify such compounds, we performed a quantitative high-throughput screen (qHTS) using the SERCaMP assay, which monitors secretion of ER resident proteins triggered by calcium depletion.
SERCaMP was initially developed as a reporter of ER calcium homeostasis using a Gaussia luciferase with a modified signal peptide and carboxy-terminus (GLuc-SERCaMP), modifications that confer secretion of the reporter in response to ER calcium depletion (Henderson et al., 2014). The assay was used to screen 9,501 compounds, including a collection of drugs approved by the FDA (US), EMA (EU), NHI (Japan), and HC (Canada) regulatory agencies (Huang et al., 2011). Since the SERCaMP reporter reflects the exodosis phenomenon (Trychta et al., 2018a), compounds identified in the screen have the potential to prevent exodosis by different mechanisms such as stabilizing ER calcium or augmenting ERS retrieval.
1. Henderson, M.J., Wires, E.S., Trychta, K.A., Richie, C.T., and Harvey, B.K. (2014). SERCaMP: a carboxy-terminal protein modification that enables monitoring of ER calcium homeostasis. Mol Biol Cell 25, 2828-2839.
2. Huang, R., Southall, N., Wang, Y., Yasgar, A., Shinn, P., Jadhav, A., Nguyen, D.T., and Austin, C.P. (2011). The NCGC pharmaceutical collection: a comprehensive resource of clinically approved drugs enabling repurposing and chemical genomics. Sci Transl Med 3, 80ps16.
3. Trychta, K.A., Back, S., Henderson, M.J., and Harvey, B.K. (2018a). KDEL Receptors Are Differentially Regulated to Maintain the ER Proteome under Calcium Deficiency. Cell Rep 25, 1829-1840 e1826.
SEQUENCE No. (1, 2, 3, etc.); […] (e.g., Cells, Incubation, Reagent, etc.); VALUE and DESCRIPTION.
1; Reagent; 5 uL; 1000 SH-SY5Y cells per wells
3; Compound; 23 nL; Control inhibitor / compound library
5; Reagent; 100 nM; Thapsigargin
7; Reagent; 1 uL; 0.5x coelenterazine
8; Detection; Luminescence; ViewLux imaging system
NOTES (numbers refer to sequence above)
1; SH-SY5Y human neuroblastoma cells stably expressing GLuc-SERCaMP (SH-SY5Y-GLuc-ASARTDL) cells were seeded in 1,536 well white tissue culture treated plates (Corning, Cat# 7464) in DMEM-high glucose-sodium pyruvate (ThermoFisher Scientific, Cat #10569) supplemented with 10% bovine growth serum (Hyclone), 10 U/ml penicillin (Gibco), 10 ug/ml streptomycin (Gibco), and 20 mM HEPES.
2; Assay plates were incubated for 5 hour at 37C in a humidified incubator containing 5% CO2.
3; qHTS libraries (23 nl, final concentrations of 1.53 uM, 7.67 uM, 38.3 uM) or controls (neutral control: DMSO, positive control: dantrolene) were added using a Kalypsis pin-tool Robotic System equipped with 1536 pinheads.
4; Cells were then incubated for 16 hours at 37C, 5% CO2.
5; Thapsigargin was added at 100 nM to deplete ER calcium stores.
6; Cells were incubated for 4 hour (37 °C, 5% CO2)
7; Gaussia luciferase in the medium was measured by adding 1 ul of 0.5x coelenterazine (final concentration 0.07x) prepared in Gaussia Luciferase Glow Assay Buffer (Pierce), without addition of the Cell Lysis Buffer Reagent.
8; Luminescence was measured using a ViewLux […] CCD imaging system (Perkin Elmer) equipped with clear filters. […] The same controls were also used for the calculation of the Z' factor, a measure of assay quality control, as previously described (Zhang et al., 1999). […]
% is set by controls: 0 for no effect and ±100 for the full control effect; potency is the fitted concentration of half-maximal effect.

With `CCCCC/C=C\C=C\[C@H](O)CCCCCCCC(=O)O` the activity change, negative = inhibition was 2.02% [at 0.478 µM].

Point of comparison: `c1ccc(-c2[nH]ncc2-c2ccnc3ccccc23)nc1`, “activity change, negative = inhibition” value 14.9%. Against it:
- Cc1cc(C(=O)O)ccc1[C@H](N)C(=O)O — lower, -38.4%
- CCCn1c(=O)c2[nH]c(-c3ccc(OCC(=O)Nc4ccc(C(C)=O)cc4)cc3)nc2n(CCC)c1=O — lower, -19.1%
- CCN(Cc1ccncc1)C(=O)[C@@H](CO)c1ccccc1 — lower, -16.8%
- CC(N)(C(=O)O)c1ccc(-c2nn[nH]n2)cc1 (stereo not given) — lower, -22.5%
- O=c1cc(N2CCNCC2)oc2c(-c3ccccc3)cccc12 — lower, -3.7%
- Cc1ccccc1N1CCN(S(=O)(=O)CC23CCC(CC2NC(=O)C(N)CCS(C)(=O)=O)C3(C)C)CC1 (stereo not given) — lower, -5%
- C=C1CC2COC(=O)C2(Cc2ccc3ccccc3c2)C1 (stereo not given) — lower, 8.28%
- Nc1nc2c(nc(Br)n2[C@@H]2O[C@H]3COP(=O)(O)O[C@H]3[C@@H]2O)c(=O)[nH]1 — lower, -13.7%
- NCCC[C@@H](N)C(=O)O — lower, -3.15%
- CSc1nc(N)c2ncn([C@H]3O[C@H](COP(=O)(O)OP(=O)(O)OP(=O)(O)O)[C@@H](O)[C@@H]3O)c2n1 — lower, -30.3%
- NCCNC(=O)Cc1ccc(NC(=O)Cc2ccc(Nc3ncnc4c3ncn4[C@@H]3O[C@H](CO)[C@@H](O)[C@H]3O)cc2)cc1 — lower, -7.08%
- CCCN=C(N)NCCC[C@H](N)C(=O)O — lower, -19.5%
- CC(C)=CCC/C(C)=C/CC/C(C)=C/CC/C(C)=C/CO — lower, -11.4%
- CC12CCC3c4ccc(O)cc4CCC3C1CCC2O (stereo not given) — higher, 20.9%
- CC1(C)CC(=O)C([C@H]2C3=C(CC(C)(C)CC3=O)Oc3ccccc32)C(=O)C1 — lower, 11%
- N[C@]1(C(=O)O)CCc2cc(C(=O)O)ccc21 — lower, -12.5%
- COc1ccc(CCCO[C@@H](Cn2ccnc2)c2ccc(OC)cc2)cc1 — lower, 2.43%
- COc1ccc(CC(N)C(=O)NC2C(O)[C@H](n3cnc4c(N(C)C)ncnc43)O[C@@H]2CO)cc1 (stereo not given in full) — higher, 278%
- CC#C[C@]1(O)CC[C@H]2[C@@H]3CCC4=CC(=O)CCC4=C3[C@H](c3ccc(N(C)C)cc3)C[C@@]21C — lower, -29.3%
- Nc1nc(NCC2CCC(CNS(=O)(=O)c3cccc4ccccc34)CC2)nc2ccccc12 (stereo not given) — higher, 235%
- CC[N+]1(C)C2CCC1CC(OC(=O)[C@H]1CCC(C(=O)OC3CC4CCC(C3)[N+]4(C)CC)(c3ccccc3)c3ccccc31)C2 (stereo not given in full) — lower, -10.6%
- Cc1cc(C)cc(C(=O)N(C)[C@H](Cc2ccc(-c3ccccc3)cc2)C(=O)N[C@@H](Cc2c[nH]c3ccccc23)C(=O)O)c1 — higher, 21%
- CC[N+](C)(CC)CCC[n+]1c(-c2ccccc2)c2cc(N)ccc2c2ccc(N)cc21 — lower, -27.2%
- Cc1c(C(=O)NN2CCOCC2)nn(-c2ccc(Cl)cc2Cl)c1-c1ccc(I)cc1 — higher, 19.6%
- CSCC[C@H](NC(=O)[C@H](Cc1ccccc1)NC[C@@H](NC[C@@H](N)CS)C(C)C)C(=O)O — lower, 9.65%
- CO[C@@]12C[C@@H](COC(=O)c3cncc(Br)c3)CN(C)[C@H]1Cc1cn(C)c3cccc2c13 — lower, -18.7%
- C[C@@H](C[C@H](N)C(=O)O)C(=O)O — lower, 2.74%
- Fc1ccc([C@H]2CCNC[C@H]2COc2ccc3c(c2)OCO3)cc1 — higher, 241%
- CN1Cc2c(C(=O)OC(C)(C)C)ncn2-c2ccsc2C1=O — lower, -8.18%
- CCc1cc2c(c(CC)n1)CCC(=O)N2Cc1ccc(-c2ccccc2-c2nn[nH]n2)cc1 — lower, 8.06%
- CS(=O)(=O)Nc1c(O)ccc2c1CCCC2C1=NCCN1 (stereo not given) — lower, -16.5%
- Cc1ccc(S(=O)(=O)/C=C\C#N)cc1 — higher, 187%

Point of comparison: `CCCCCCCCCCCCC/C=C/[C@@H](O)[C@@H](N)CO`, activity change, negative = inhibition -29.5% [at 3.88 µM]. Against it:
- CCCCC[C@H](O)CC[C@H]1[C@H](O)CC(=O)[C@@H]1CCCCCCC(=O)O — higher, -15% [at 3.88 µM]
- C=C1/C(=C\C=C2/CCC[C@]3(C)C([C@H](C)CCCC(C)(C)O)CC[C@@H]23)C[C@@H](O)C[C@@H]1O (stereo not given in full) — higher, -19.4% [at 3.88 µM]
- CCCCC/C=C\C/C=C\C/C=C\C/C=C\CCCCCC(=O)O — higher, 14.9% [at 3.88 µM]

In the case of `CCCCCCCCCCCCC/C=C/[C@@H](O)[C@@H](N)CO`, the Potency was 1.12 µM (active).
For `N=C(N)S/C=C\C(=O)O`, the Potency was “inactive”.
